# Laboratory results published in PubChem BioAssay (NCATS).
# Inconclusive results are not listed. A call without a number means that no potency is given here. Values without a mark were called inactive. Activity calls are given as the source filed them. Calls come from the whole dose curve; as a rule, active = well fitted inhibition curve with a large enough effect; inconclusive = small, poorly fitted or top-dose-only effect; inactive = flat fitted curve, though single readings scatter.
# Tests used:
# Experiment in all cases: qHTS profiling for inhibitors of Plasmodium falciparum proliferation (AID 504749); note: nearly all actives have a fitted effect of over 60% in size
# Conditions in all cases: P. falciparum in erythrocytes, SYBR Green DNA, 72 h; series mostly up to 28.7 µM
# ATS189 = tested on: ATS189
# Summary of the method: (§1)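 SYBR Green fluorescence of parasite DNA, read after lysis and overnight dark incubation, measured growth over 72 h in erythrocyte culture at 0.3% parasitemia and 2.5% hematocrit. Data normalised to DMSO and 0.29 uM artemisinin, with plate-drift correction.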
# ATS95 = tested on: ATS95
# Summary of the method: as §1
# C2A = tested on: C2A
# Summary of the method: as §1
# CP185 = tested on: CP185
# Summary of the method: as §1
# CP191 = tested on: CP191
# Summary of the method: as §1
# CP192 = tested on: CP192
# Summary of the method: as §1
# CP194 = tested on: CP194
# Summary of the method: as §1
# CP201 = tested on: CP201
# Summary of the method: as §1
# CP203 = tested on: CP203
# Summary of the method: as §1
# CP211 = tested on: CP211
# Summary of the method: as §1
# Potency is the fitted concentration of half-maximal effect.
structure (smiles),measurement,setting,value
Oc1ccc(Cl)cc1,Potency,ATS189,inactive
same,Potency,ATS95,inactive
same,Potency,C2A,inactive
same,Potency,CP185,inactive
same,Potency,CP191,inactive
same,Potency,CP192,inactive
same,Potency,CP194,inactive
same,Potency,CP201,inactive
same,Potency,CP203,inactive
same,Potency,CP211,inactive
C[C@]12CCC(=O)C=C1CC[C@@H]1[C@@H]2CC[C@]2(C)C(=O)CC[C@@H]12,Potency,ATS189,inactive
same,Potency,ATS95,inactive
same,Potency,C2A,inactive
same,Potency,CP185,inactive
same,Potency,CP191,inactive
same,Potency,CP192,inactive
same,Potency,CP194,inactive
same,Potency,CP201,inactive
same,Potency,CP203,inactive
same,Potency,CP211,inactive
CCCCC/C=C\C/C=C\C/C=C\C/C=C\CCCC(=O)NCC(=O)O,"activity, negative = inhibition",ATS189,-4.38% [at 2.67 µM]
same,"activity, negative = inhibition",ATS95,-8.06% [at 2.67 µM]
same,"activity, negative = inhibition",C2A,-0.778% [at 2.67 µM]
same,"activity, negative = inhibition",CP185,13.1% [at 2.67 µM]
same,"activity, negative = inhibition",CP191,8.29% [at 2.67 µM]
same,"activity, negative = inhibition",CP192,-0.958% [at 2.67 µM]
same,"activity, negative = inhibition",CP194,0.793% [at 2.67 µM]
same,"activity, negative = inhibition",CP201,1.43% [at 2.67 µM]
same,"activity, negative = inhibition",CP203,6.81% [at 2.67 µM]
same,"activity, negative = inhibition",CP211,8.66% [at 2.67 µM]
c1ccc2c(c1)sc1ccccc12,Potency,ATS189,inactive
same,Potency,ATS95,inactive
same,Potency,C2A,inactive
same,Potency,CP185,inactive
same,Potency,CP191,inactive
same,Potency,CP192,inactive
same,Potency,CP194,inactive
same,Potency,CP201,inactive
same,Potency,CP203,inactive
same,Potency,CP211,inactive
CN1C[C@H](C(=O)N[C@]2(C)O[C@@]3(O)[C@@H]4CCCN4C(=O)[C@H](Cc4ccccc4)N3C2=O)C=C2c3cccc4[nH]cc(c34)C[C@H]21,Potency,ATS189,3.16 µM (active)
same,Potency,ATS95,0.708 µM (active)
same,Potency,C2A,3.55 µM (active)
same,Potency,CP185,3.98 µM (active)
same,Potency,CP191,1.58 µM (active)
same,Potency,CP192,8.49 µM (active)
same,Potency,CP194,13.5 µM (active)
same,Potency,CP201,15.1 µM (active)
same,Potency,CP203,4.26 µM (active)
same,Potency,CP211,15.1 µM (active)
O=C(O)CCCc1ccc(N(CCCl)CCCl)cc1,Potency,ATS189,inactive
same,Potency,ATS95,inactive
same,Potency,C2A,inactive
same,Potency,CP185,inactive
same,Potency,CP191,inactive
same,Potency,CP192,inactive
same,Potency,CP194,inactive
same,Potency,CP201,inactive
same,Potency,CP203,inactive
same,Potency,CP211,inactive
O=c1[nH]oc2c1CCNC2,Potency,ATS189,inactive
same,Potency,ATS95,inactive
same,Potency,C2A,inactive
same,Potency,CP185,inactive
same,Potency,CP191,inactive
same,Potency,CP192,inactive
same,Potency,CP194,inactive
same,Potency,CP201,inactive
same,Potency,CP203,inactive
same,Potency,CP211,inactive
Clc1ccc2c(c1)C(c1ccccc1)=NCc1nncn1-2,Potency,ATS189,inactive
same,Potency,ATS95,inactive
same,Potency,C2A,inactive
same,Potency,CP185,inactive
same,Potency,CP191,inactive
same,Potency,CP192,inactive
same,Potency,CP194,inactive
same,Potency,CP201,inactive
same,Potency,CP203,inactive
same,Potency,CP211,inactive
CCC1(CC)C(=O)C=CNC1=O,Potency,ATS189,inactive
same,Potency,ATS95,inactive
same,Potency,C2A,inactive
same,Potency,CP185,inactive
same,Potency,CP191,inactive
same,Potency,CP192,inactive
same,Potency,CP194,inactive
same,Potency,CP201,inactive
same,Potency,CP203,inactive
same,Potency,CP211,inactive
COP(=S)(OC)SCN1C(=O)c2ccccc2C1=O,Potency,ATS189,inactive
same,Potency,ATS95,inactive
same,Potency,C2A,inactive
same,Potency,CP185,inactive
same,Potency,CP191,inactive
same,Potency,CP192,inactive
same,Potency,CP194,inactive
same,Potency,CP201,inactive
same,Potency,CP203,inactive
same,Potency,CP211,inactive
CN1C(=O)C(O)N=C(c2ccccc2)c2cc(Cl)ccc21 (configuration not stated),Potency,ATS189,inactive
same,Potency,ATS95,inactive
same,Potency,C2A,inactive
same,Potency,CP185,inactive
same,Potency,CP191,inactive
same,Potency,CP192,inactive
same,Potency,CP194,inactive
same,Potency,CP201,inactive
same,Potency,CP203,inactive
same,Potency,CP211,inactive
NCCc1ccc(O)cc1,Potency,ATS189,inactive
same,Potency,ATS95,inactive
same,Potency,C2A,inactive
same,Potency,CP185,inactive
same,Potency,CP191,inactive
same,Potency,CP192,inactive
same,Potency,CP194,inactive
same,Potency,CP201,inactive
same,Potency,CP203,inactive
same,Potency,CP211,inactive
CCCCCCC(=O)CCCCCC/C=C/C[C@@H](O)[C@H](O)[C@@](N)(CO)C(=O)O,Potency,ATS189,inactive
same,Potency,ATS95,inactive
same,Potency,C2A,inactive
same,Potency,CP185,inactive
same,Potency,CP191,inactive
same,Potency,CP192,inactive
same,Potency,CP194,inactive
same,Potency,CP201,inactive
same,Potency,CP203,inactive
same,Potency,CP211,inactive
CC(C)c1cccc(C(C)C)c1O,Potency,ATS189,inactive
same,Potency,ATS95,inactive
same,Potency,C2A,inactive
same,Potency,CP185,inactive
same,Potency,CP191,inactive
same,Potency,CP192,inactive
same,Potency,CP194,inactive
same,Potency,CP201,inactive
CN1C(=O)CC(=O)N(c2ccccc2)c2cc(Cl)ccc21,Potency,ATS189,inactive
same,Potency,ATS95,inactive
same,Potency,C2A,inactive
same,Potency,CP185,inactive
same,Potency,CP191,inactive
same,Potency,CP192,inactive
same,Potency,CP194,inactive
same,Potency,CP201,inactive
same,Potency,CP203,inactive
same,Potency,CP211,inactive
CCC1(c2ccccc2)C(=O)N(COC)C(=O)N(COC)C1=O,Potency,ATS189,inactive
same,Potency,ATS95,inactive
same,Potency,C2A,inactive
same,Potency,CP185,inactive
same,Potency,CP191,inactive
same,Potency,CP192,inactive
same,Potency,CP194,inactive
same,Potency,CP201,inactive
same,Potency,CP203,inactive
same,Potency,CP211,inactive
CN1C(=O)NC(=O)C(C)(C2=CCCCC2)C1=O (configuration not stated),Potency,ATS189,inactive
same,Potency,ATS95,inactive
same,Potency,C2A,inactive
same,Potency,CP185,inactive
same,Potency,CP191,inactive
same,Potency,CP192,inactive
same,Potency,CP194,inactive
same,Potency,CP201,inactive
same,Potency,CP203,inactive
same,Potency,CP211,inactive
CCCCCCCCCC(=O)O[C@H]1CC[C@H]2[C@@H]3CCC4=CC(=O)CC[C@@H]4[C@H]3CC[C@]12C,Potency,ATS189,inactive
same,Potency,ATS95,inactive
same,Potency,C2A,inactive
same,Potency,CP185,inactive
same,Potency,CP191,inactive
same,Potency,CP192,inactive
same,Potency,CP194,inactive
same,Potency,CP201,inactive
same,Potency,CP203,inactive
same,Potency,CP211,inactive
COc1c2c(cc3c1OCO3)CCN(C)C2,Potency,ATS189,inactive
same,Potency,ATS95,inactive
same,Potency,C2A,inactive
same,Potency,CP185,inactive
same,Potency,CP191,inactive
same,Potency,CP192,inactive
same,Potency,CP194,inactive
same,Potency,CP201,inactive
same,Potency,CP203,inactive
CC(C)=CC1C(C(=O)OCN2C(=O)C3=C(CCCC3)C2=O)C1(C)C (configuration not stated),Potency,ATS189,inactive
same,Potency,ATS95,inactive
same,Potency,C2A,inactive
same,Potency,CP185,inactive
same,Potency,CP191,inactive
same,Potency,CP192,inactive
same,Potency,CP194,inactive
same,Potency,CP201,inactive
same,Potency,CP203,inactive
same,Potency,CP211,inactive
NNc1ccccc1,Potency,ATS189,inactive
same,Potency,ATS95,inactive
same,Potency,C2A,inactive
same,Potency,CP185,inactive
same,Potency,CP191,inactive
same,Potency,CP192,inactive
same,Potency,CP194,inactive
same,Potency,CP201,inactive
same,Potency,CP203,inactive
same,Potency,CP211,inactive
NC(=O)CS(=O)C(c1ccccc1)c1ccccc1 (configuration not stated),Potency,ATS189,inactive
same,Potency,ATS95,inactive
same,Potency,C2A,inactive
same,Potency,CP185,inactive
same,Potency,CP191,inactive
same,Potency,CP192,inactive
same,Potency,CP194,inactive
same,Potency,CP201,inactive
same,Potency,CP203,inactive
same,Potency,CP211,inactive
Nc1nc(N)nc(NC2CC2)n1,Potency,ATS189,inactive
same,Potency,ATS95,inactive
same,Potency,C2A,inactive
same,Potency,CP185,inactive
same,Potency,CP191,inactive
same,Potency,CP192,inactive
same,Potency,CP194,inactive
same,Potency,CP201,inactive
same,Potency,CP203,inactive
same,Potency,CP211,inactive
C=C(C)[C@H]1CN[C@H](C(=O)O)[C@H]1CC(=O)O,Potency,ATS189,inactive
same,Potency,ATS95,inactive
same,Potency,C2A,inactive
same,Potency,CP185,inactive
same,Potency,CP191,inactive
same,Potency,CP192,inactive
same,Potency,CP194,inactive
same,Potency,CP201,inactive
same,Potency,CP203,inactive
same,Potency,CP211,inactive
Nc1ccccc1C(=O)O,Potency,ATS189,inactive
same,Potency,ATS95,inactive
same,Potency,C2A,inactive
same,Potency,CP185,inactive
same,Potency,CP191,inactive
same,Potency,CP192,inactive
same,Potency,CP194,inactive
same,Potency,CP201,inactive
same,Potency,CP203,inactive
same,Potency,CP211,inactive
COP(=S)(OC)Oc1ccc(SC)c(C)c1,Potency,ATS189,inactive
same,Potency,ATS95,inactive
same,Potency,C2A,inactive
same,Potency,CP185,inactive
same,Potency,CP191,inactive
same,Potency,CP192,inactive
same,Potency,CP194,inactive
same,Potency,CP201,inactive
same,Potency,CP203,inactive
same,Potency,CP211,inactive
O=C1Nc2ccc(Cl)cc2C(c2ccccc2)=NC1O (configuration not stated),Potency,ATS189,inactive
same,Potency,ATS95,inactive
same,Potency,C2A,inactive
same,Potency,CP185,inactive
same,Potency,CP191,inactive
same,Potency,CP192,inactive
same,Potency,CP194,inactive
same,Potency,CP201,inactive
same,Potency,CP203,inactive
same,Potency,CP211,inactive
CN1C(=O)CCS(=O)(=O)C1c1ccc(Cl)cc1 (configuration not stated),Potency,ATS189,inactive
same,Potency,ATS95,inactive
same,Potency,C2A,inactive
same,Potency,CP185,inactive
same,Potency,CP191,inactive
same,Potency,CP192,inactive
same,Potency,CP194,inactive
same,Potency,CP201,inactive
same,Potency,CP203,inactive
same,Potency,CP211,inactive
